Compound activity as filed in PubChem.
Sampled rows, rich in hits. Any-hit rate of the full collection: about 1.7%.
GLP1R cytotox – cytotoxicity in counter-screen for GLP-1R inverse agonists | HEK293 cAMP-luciferase reporter cells, luminescence, 24 h | Potency, µM (doses to about 38.3 µM), actives largely listed as inhibitors | hit rate 0.13% among 410,000 | AID 624418;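 also: loss of luciferase light is scored as toxicity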
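1536-well qHTS counterscreen of the MLSMR; 200 cells/uL, 12 h pre-incubation, 23 nL cpd, 24 h at 37 deg C 5% CO2, luciferase detection reagent, 12 min RT, luminescence. Inhibition = undesired.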
PTHR1 agonist – PTHR1 (human) receptor agonism. Q03431. HEK293 GP2 PTHR1 cells, GloSensor cAMP luminescence, 1 h. Potency, µM (doses to about 115 µM), hits mostly activators. hit rate 0.075% among 410,000; also: nearly all actives have a fitted effect of over 55% in size
Target sequence (Q03431 whole entry, looked up): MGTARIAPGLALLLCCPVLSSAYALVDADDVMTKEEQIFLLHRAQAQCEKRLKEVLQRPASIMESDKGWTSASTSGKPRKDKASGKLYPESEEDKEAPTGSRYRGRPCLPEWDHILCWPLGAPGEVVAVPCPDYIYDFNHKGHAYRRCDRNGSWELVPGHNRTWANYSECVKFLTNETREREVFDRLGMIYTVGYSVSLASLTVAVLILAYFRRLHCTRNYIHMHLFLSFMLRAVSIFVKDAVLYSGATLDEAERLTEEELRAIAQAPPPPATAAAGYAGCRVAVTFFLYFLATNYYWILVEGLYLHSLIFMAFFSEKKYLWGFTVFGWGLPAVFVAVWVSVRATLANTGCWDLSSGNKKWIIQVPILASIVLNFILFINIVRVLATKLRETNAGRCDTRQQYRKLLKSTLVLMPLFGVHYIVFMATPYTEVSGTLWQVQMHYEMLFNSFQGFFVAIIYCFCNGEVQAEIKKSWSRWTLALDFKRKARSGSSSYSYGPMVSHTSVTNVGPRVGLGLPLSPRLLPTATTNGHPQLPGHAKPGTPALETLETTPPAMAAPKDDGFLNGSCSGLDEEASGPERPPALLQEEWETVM
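HEK-293-derived GP2 cells expressing PTHR1 and a GloSensor cAMP reporter, 3,000/well, plated overnight, given luciferin plus IBMX (each 0.5 mM as added) for 1 h at 37 °C, then compound for 1 h at 37 °C. Luminescence was read after 15 min at room temperature.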
GLP1R ag – activates the human GLP-1 receptor. P43220. HEK293 GLP-1R CRE-luciferase, luminescence, 4-6 h; cells express a hypersensitive GLP-1R form. Potency, µM (top dose mostly 45.6 µM), most hits filed as activators. hit rate 0.007% among 380,000
GLP1R inv ag – acts as inverse agonist at human GLP-1 receptor | P43220 | HEK293 GLP-1R CRE-luciferase, luminescence, 24 h; GLP-1R form is constitutively active | Potency, µM (doses to about 38.3 µM), hits mostly inhibitors | hit rate 1.6% among 410,000; also: nearly all actives have a fitted effect of over 55% in size
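Using stably transfected HEK293 (constitutively active GLP-1R, cAMP-luciferase reporter), compounds were incubated 24 hr and luciferase measured by luminescence.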
Hits are given with their value. Calls follow the shape of the dose curve; as a rule, active = well fitted curve in the direction sought with a large enough effect; inconclusive = small, poorly fitted or top-dose-only effect, or another doubt; inactive = no such curve, though single readings can be large; an effect the other way counts as inactive or inconclusive.

How did Cc1nnsc1-c1nc2ccccc2n1C(CCc1ccccc1)c1nc2ccccc2[nH]1 (stereo unspecified) do in these assays?
GLP1R cytotox: inactive; PTHR1 agonist: inactive; GLP1R inv ag: 11µM

How did Cc1c(Cl)cccc1NC(=S)N(Cc1cccnc1)Cc1ccccc1Cl do in these assays?
GLP1R cytotox: inactive; PTHR1 agonist: inactive; GLP1R ag: inactive; GLP1R inv ag: 11.2µM

What do the screens show for `CCN(CC)CCN(C(=O)c1ccco1)c1nc2cc(C)cc(C)c2s1`?
GLP1R cytotox: inactive; PTHR1 agonist: inactive; GLP1R inv ag: inconclusive

Results for O=C(C1CCC(Cn2c(=O)[nH]c3ccccc3c2=O)CC1)N1CCN(c2ccccc2)CC1 (stereo unspecified) ?
GLP1R cytotox: inactive; PTHR1 agonist: inactive; GLP1R ag: inactive; GLP1R inv ag: inactive

Results for COc1ccc(CC(=O)Nc2ccc(S(=O)(=O)N(C)C3CCN(C)CC3)cc2)cc1 ?
GLP1R cytotox: inactive; PTHR1 agonist: inactive; GLP1R ag: inactive; GLP1R inv ag: inactive

How did CCc1ccccc1N(C)C(=O)C1CCCN(c2ncnc3c2nc2n3CCCCC2)C1 (stereo unspecified) do in these assays?
GLP1R cytotox: inactive; PTHR1 agonist: inactive; GLP1R inv ag: inactive

What do the screens show for `CC1CCC(C(C)C)C(OC(=O)Cn2c(-c3ccc(Cl)cc3)[n+](C)c3ccccc32)C1` (stereo unspecified)?
GLP1R cytotox: 10µM; PTHR1 agonist: inactive; GLP1R ag: inactive; GLP1R inv ag: 10µM

What do the screens show for `O=C(Nc1ccc(Br)cc1)c1ccc(F)c(S(=O)(=O)NC2CCCCCC2)c1`?
GLP1R cytotox: inconclusive; PTHR1 agonist: inactive; GLP1R inv ag: 3.2µM

How did COc1ccc(OC)c(NC(=O)CC2SC(=Nc3ccc(F)cc3)N(CCC3=CCCCC3)C2=O)c1 (stereo unspecified) do in these assays?
GLP1R cytotox: inactive; PTHR1 agonist: inactive; GLP1R ag: inactive; GLP1R inv ag: 4.5µM

Results for Clc1nnc(N/N=C/c2ccccc2)c2ccccc12 ?
GLP1R cytotox: inconclusive; PTHR1 agonist: inactive; GLP1R ag: inactive; GLP1R inv ag: inconclusive

What do the screens show for `Cc1ccc(-n2ncc3c(N4CCCCCC4)ncnc32)cc1C`?
GLP1R cytotox: inactive; PTHR1 agonist: inactive; GLP1R inv ag: inconclusive

Results for C[C@H](c1ccccc1)N1C[C@H](COCc2ccccc2)Oc2cc(N3CC[C@H](O)C3)ccc2S1(=O)=O ?
GLP1R cytotox: inactive; PTHR1 agonist: inactive; GLP1R ag: inactive; GLP1R inv ag: 10µM

Results for Cc1ccc(C(OCC(O)CNC(CO)C(O)c2ccc([N+](=O)[O-])cc2)c2ccccc2)cc1 (stereo unspecified) ?
GLP1R cytotox: inactive; PTHR1 agonist: inactive; GLP1R ag: inactive; GLP1R inv ag: 8.9µM

What do the screens show for `N#Cc1ccc(CSc2nnc(-c3ccc(Br)cc3)o2)cc1`?
GLP1R cytotox: inactive; PTHR1 agonist: inactive; GLP1R ag: inactive; GLP1R inv ag: inactive

What do the screens show for `O=C(NCc1nc2ccccc2[nH]1)c1c(F)cccc1F`?
GLP1R cytotox: inactive; PTHR1 agonist: inactive; GLP1R ag: inconclusive; GLP1R inv ag: inactive

How did O=C1O[C@H]2[C@@H](OC(O)[C@@H]2O)[C@H]1O (stereo partly specified) do in these assays?
GLP1R ag: inactive

Results for COc1ccc(OC)c(C2CC(c3ccccc3)=NN2C(=S)Nc2ccccc2)c1 (stereo unspecified) ?
GLP1R cytotox: inactive; PTHR1 agonist: inactive; GLP1R ag: inactive; GLP1R inv ag: inactive

Results for Cc1ccc(-c2nc(-c3ccccn3)no2)cc1Cl ?
GLP1R cytotox: inactive; PTHR1 agonist: inactive; GLP1R ag: inactive; GLP1R inv ag: 1.6µM

Results for Cc1ccc(Cl)cc1N1CCN(C(CC(C)C)c2nnnn2CC2CCCO2)CC1 (stereo unspecified) ?
GLP1R cytotox: inactive; PTHR1 agonist: inactive; GLP1R ag: inactive; GLP1R inv ag: inactive

What do the screens show for `CCOC(=O)c1cc(-c2ccccc2)n(CCC(=O)Nc2nc3c(C)cccc3s2)c1C`?
GLP1R cytotox: inactive; PTHR1 agonist: inactive; GLP1R inv ag: inconclusive

What do the screens show for `O=C(NC(Cc1ccccc1)C(=O)O)c1ccccc1` (stereo unspecified)?
GLP1R cytotox: inactive; PTHR1 agonist: inactive; GLP1R ag: inactive; GLP1R inv ag: inactive

Results for CCOc1ccc(Nc2nc(Cc3nnc(SCC(=O)c4ccc(C)c(C)c4)o3)cs2)cc1 ?
GLP1R cytotox: inconclusive; PTHR1 agonist: inactive; GLP1R ag: inactive; GLP1R inv ag: 11µM

What do the screens show for `CN1CCN(c2nc(-c3ccc(Br)cc3)nnc2-c2ccccc2)CC1`?
GLP1R cytotox: inactive; PTHR1 agonist: inactive; GLP1R ag: inactive; GLP1R inv ag: 8.91µM

Results for COc1ccc2[nH]c3c(c2c1)CCN1C(=O)C(CC(=O)NCCC2=CCCCC2)C[C@H](C(=O)N(C(C)C)C(C)C)[C@@]31C (stereo partly specified) ?
GLP1R cytotox: inconclusive; PTHR1 agonist: inactive; GLP1R ag: inactive; GLP1R inv ag: 10µM
